# Measured values reported in ChEMBL document CHEMBL4513216, “Probing the Open Global Health Chemical Diversity Library for Multistage-Active Starting Points for Next-Generation Antimalarials” (ACS Infect Dis, 2020).
# The whole screen tested about 69,000 compounds, of which about 8,600 (12%) showed an effect of 50% or more. The sample as a whole holds a higher share of strong results than the screen did.
# System: Plasmodium berghei
# Assay: Screen against P. berghei liver stage (PbLuc), transformed with Luciferase, at 10uM
# Assay type: functional, HepG2
# Settings: tested at 10 uM
row,SMILES,INHIBITION [%]
1,COc1ccc2nc(C)c(C(=O)NCCN3CCS(=O)(=O)CC3)cc2c1,46.9
2,CC(C)c1nn(C)c(N(C)C)c1CNC1CCCCNC1=O (centres undefined),-4.13
3,O=C1N(Cc2ccc(Cl)cc2)CCC12CCCNC2 (centres undefined),3.81
4,CS(=O)(=O)N1CCCC12CCN(Cc1nccs1)CC2,28.2
5,COC(=O)C(NC(=O)CC(C)C)c1cc(F)ccc1F (centres undefined),15.6
6,O=C1N(Cc2cccc(F)c2)CCC12CCCN(c1ncc(F)cn1)C2 (centres undefined),8.66
7,Cc1nccn1-c1ccc(CNS(=O)(=O)N2CCCCC2C)cn1 (centres undefined),43.9
8,COc1ccc(C(=O)N(C)Cc2ncc(C)c(OC)c2C)c(OC)c1,1.11
9,CC(CN1CCOCC1)OC(=O)c1ccccc1I (centres undefined),38.9
10,CNC(=O)[C@H]1C[C@H]2CN(C(=O)NCCc3ccccc3)C[C@@H]1O2,19.5
11,NC(=O)c1ccc(N2CCCCC2)c(NC(=O)c2ccc(F)cc2F)c1,89.1
12,Cc1nc(C)n(CC2CCCN2c2ncnc3ccsc23)n1 (centres undefined),27.8
13,O=C(COCC(F)(F)F)NS(=O)(=O)c1ccc2c(c1)OCCCO2,63.5
14,CN(Cc1ccccc1O)CC1CCCN(CCc2ccc(Cl)cc2)C1 (centres undefined),5.36
15,O=C(c1cscn1)N1C[C@H]2CCCC(OCc3cccnc3)[C@H]2C1 (some centres undefined),4.2
16,Cc1cc(C(=O)NC(C)Cc2ccccc2Cl)n(C)n1 (centres undefined),-39.3
17,c1cnc(N2CCO[C@H]3[C@H](OCc4cccnc4)CC[C@@H]32)nc1,21.5
18,CCN1CCn2c(-c3cccc(F)c3)cnc2C12CCN(C(C)=O)CC2,85.2
19,O=C1N(CC2CC2)C(c2cncs2)NC12CCCC2 (centres undefined),49
20,Cc1nnc(Nc2cccc(C3CCN(CCO)CC3)n2)s1,13.6
21,Cc1noc(C)c1CN1C[C@@H](OCc2ccccn2)[C@H]2OCCC[C@H]21,-14.4
22,COc1ccc(OCCN2CCC(N3CCNC3=O)CC2)cc1,87.25
23,COCCn1c2c(ccc1=O)CCN(C(=O)NC1CC1)CC2,-3.26

row,SMILES,INHIBITION [%]
1,O=C1CCC2(CCC(NC3CCOC3)CC2)N1Cc1ccncc1 (centres undefined),3.81
2,Cc1cccc(-n2cc3[nH]c(=O)n(Cc4cccc(F)c4)n3c2=O)c1,25.2
3,Cc1nn(C)c2nc(NC(C)c3n[nH]c(=O)[nH]3)sc12 (centres undefined),28.5
4,CC(C)c1nc(CNC(=O)c2ccc(C(C)N3CCCCC3)o2)cs1 (centres undefined),42.2
5,Cc1oc(C(=O)Nc2cccc(Cl)c2C)cc1S(N)(=O)=O,-74.6
6,CCC1=NN2C(=N)C(=Cc3cccn3-c3cccc(Cl)c3)C(=O)N=C2S1,73.7
7,CN(C)S(=O)(=O)N1CC[C@]2(O)CCN(c3nc4ccccc4s3)C[C@@H]2C1,11.3
8,CNC(=O)COC1COC2(CCN(Cc3ccncc3F)CC2)C1 (centres undefined),59.3
9,Cc1ccc(C(=O)N2CCc3c(CNS(C)(=O)=O)cncc3C2)o1,-3.83
10,CCC(NC(=O)C1CCN(S(C)(=O)=O)CC1)c1ccc(OC)cc1 (centres undefined),73.6
11,COc1ccc2c(c1)OCC(Cc1ccc(N)cn1)C2 (centres undefined),-93
12,CC(C)(C)c1ccc(-c2n[nH]c3c2CN(CC2CCOC2)CC3)cc1 (centres undefined),44.3
13,O=S(=O)(C1CC1)N1CCc2ncnc(-c3ccncc3)c2CC1,12.1
14,CN1CCO[C@@H]2CN(S(=O)(=O)c3ccccc3)C[C@@H]2C1,25.6
15,COc1ccc(OC)c(C(O)CN2CCC(N3CCC(C)CC3)CC2)c1 (centres undefined),12.3
16,COc1ccc(COCC(O)CNC(=O)c2ccc(C)c(F)c2)cc1 (centres undefined),52.3
17,O=C(O)Cc1cn2cc(C(F)(F)F)ccc2n1,7.38
18,O=S(=O)(c1ccc2c(c1)OCCO2)N1CCC(OCc2ccccn2)C1 (centres undefined),-35.2
19,Cc1cccc(C(=O)N2CCCCC2c2nc3cc(F)ccc3[nH]2)n1 (centres undefined),39.1
20,Cc1cccc2nc(C(=O)N3CCC4(CCC(=O)N(C)C4)CC3)c(F)n12,33.4
21,O=C(CCc1nc2cccnc2[nH]1)NCc1ccncc1,-0.532
22,CNC(=O)N1CCOCC1c1c(C)nn(C)c1C (centres undefined),28.7
23,CNC(=O)C1Cn2ccnc2C2(CCN(C(=O)CC3CCCC3)CC2)O1 (centres undefined),-10.3

row,SMILES,INHIBITION [%]
1,CCCOc1cc(C)ccc1NC(=O)N(C)Cc1cnn(C)c1,38.5
2,N#Cc1ncn(CCC(=O)Nc2cc(Cl)ccc2Cl)n1,-22.1
3,NC(=O)C1=NC2=NS(=O)(=O)c3ccccc3N2N1Cc1ccc(Br)cc1,1.96
4,CCS(=O)(=O)NCC(=O)N(C1CC1)C1Cc2ccccc2C1,7.39
5,COc1c(CNCc2cccnc2N2CCOCC2)c(C)nn1C,-7.7
6,O=C(CN1CCCC1c1noc(C2CC2)n1)N1CCc2ccccc21 (centres undefined),7.08
7,CC(=O)N1CCCC1C(=O)NCCOc1c(C)cccc1C (centres undefined),-57.4
8,Cc1ccc2ncnc(N3CCOCC3c3c(C)nn(C)c3C)c2c1 (centres undefined),30
9,COCC(=O)N1CCC[C@]2(C(=O)N(C)C)CN(c3ccccn3)C[C@@H]2C1,-4.56
10,COc1ccc(CN2CCCC2c2cccc(F)c2)c(OC)c1OC (centres undefined),16
11,CCc1nccn1C1CCCN(C(=O)COCC(F)(F)F)C1 (centres undefined),45.6
12,O=C(c1c[nH]c(=O)[nH]c1=O)N1CCCC(c2nccn2CC2CCC2)C1 (centres undefined),22
13,O=C(C1CCCO1)N1CCc2onc(-c3ccc(Cl)cc3)c2C1 (centres undefined),59.1
14,Cc1cnc(CNC(=O)C2CCOc3ccccc3C2)cn1 (centres undefined),-3.83
15,O=C(CCc1ccccc1)C1CCCN(C(=O)c2cncc(Cl)c2)C1 (centres undefined),42.5
16,O=C([C@H]1CN(Cc2nccs2)C[C@H]2OCC[C@@H]12)N1CCCCO1,22.2
17,COc1ccc(-n2nnnc2C(C)(C)Nc2ccc(C)cc2C)cc1,77.7
18,CC(C)(C)n1nnnc1CN(Cc1ccccc1)Cc1ccccc1Cl,91.6
19,COCC1CN(c2ccc(C)nn2)Cc2cnn(C)c21 (centres undefined),20.6
20,CCc1nnc(CN2CCCC(c3cc(C(N)=O)[nH]n3)C2)o1 (centres undefined),4.71
21,Cc1cccnc1CN1CC[C@H](Oc2cccc(F)c2)[C@@](C)(O)C1,75.3
22,CC(Cn1ccnc1)NC(=O)NCc1ccccn1 (centres undefined),15.34
23,COCCN1CC[C@@H]2O[C@H](COCc3csc(C)n3)CC[C@@H]21,3.11
